The subject of one assay is LXRb homodimer (NR concentration 270 nM). Description: PBM binding z-score (relative to random genomic background probes); higher = stronger binding; sequences stand for … in GC…GCGATTGACAGCGTAGAATGAAGG
A digest of the protocol: (§1)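 Scanned fluorescence from custom Agilent 4×180K protein-binding microarrays was regression-normalized. Binding z-scores use random background probes as reference. Ligand-free nuclear receptor dimers were incubated on the arrays for 1 h and detected with antibodies against each partner (one per run).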
As to ATATGTAGGTTAGCTGTGGTCATTCAGACTAGGC, the PBM binding z-score came to 0.0822.

For TCTCGGAGGACACGAAAGGTCAGCGCTCGACATC, the PBM binding z-score is -0.162.

In turn, TCCTGTAGATCAAAGGTTAAGAAAGCCGAAGCCT yielded a PBM binding z-score of -0.193.

Take TCTAGTTGGTCGAAGGTCACACACTCGAAATGCG: the PBM binding z-score was determined as 0.802.

TCATATAGGTAAAGGTGAAAGTCGAACGATATGA displayed a PBM binding z-score of -0.112.

As for TAGCCTAGGTCATTCATGGGCCAGTATAGAAAGC, the PBM binding z-score was determined as 0.48.

The sequence AGAATGAGCTTATACGTAGATCAGGGAAGAAAGT showed a PBM binding z-score of -0.689.

Regarding GCGACTGGGGCAAAGCAGGTTACCATAAGGTTGG, the PBM binding z-score is -1.39.

ACTAGTTTGTCAGCTGAGGTCACACACAATTCGG: the PBM binding z-score was found to be 1.33.

In the case of ATACCAAGGTGTTCGTGAGGTCGTTGATACTAAC, the PBM binding z-score came to 0.178.

In turn, CCAGACAGGTGAAAGGTAAGTCAGTCTGGTACGC showed a PBM binding z-score of -0.505.

Take AGAATGAGGTTATACGTATATCAGGGAAGAAAGT: the PBM binding z-score worked out at 0.468.

Consider GCTATTAGTTGAAAGGGCTACCGAATGATTCTCG, for which the PBM binding z-score was -0.468.

For the sequence CCTACTGGGCCAAAGGTCATTGTTTCCAATGCTC, the PBM binding z-score was found to be 1.37.

For the sequence GCTAGCAGGCCATTTGGGTCTCTCAATGACGGGC, the PBM binding z-score is -1.24.

The sequence TCGAGTAGGTTAGTTGGGGCATTCAGCCAACATA registered a PBM binding z-score of -0.31.

On to AATACAGGGCCACTAGGCCAGAGTAGGTACGAAT, for which the PBM binding z-score is -0.877.

On to ATACGTAGGTTAGCTGGGGTCATTCAGACTAGGC, for which the PBM binding z-score worked out at 0.757.

The sequence GCTAGTTGGCCAGTAAAAGGTCACACACCGGTCG displayed a PBM binding z-score of 0.221.

For TGTCAAAGTTCAGAGGTAACGTAAGTATCCACAC, the PBM binding z-score is 0.204.

ATCTCTAGGTCAGACTCAGTTCAGTGAAGAACGC: the PBM binding z-score was 2.

For TCACATAGGTAAAAGGTGAAAGTCGGTGTGGTAA, the PBM binding z-score was -0.337.

TCTTGTAGATGAATAGAGGTTAAGAAAGTGCGCT had a PBM binding z-score of 0.559.

Consider AGAATTAGGTTACCAAAGATCAGGGAAACGCTTG, for which the PBM binding z-score is -0.0791.

Consider ATCTCTAAGTAAAGTTCAGTGAAAGATCGATAGA, for which the PBM binding z-score turned out to be 0.906.

Sequence AATAGAGGGTCACTAGGCCAGAGTAGGTACGAAT came in with a PBM binding z-score of -0.0545.

As for AGAACGAGGGCACGCTGATTTGATAGCAGAGTAG, the PBM binding z-score was -0.795.

GGAACGAGGGCAAGTTGATGGCAGAGTTTGATGG came in with a PBM binding z-score of -0.434.

In turn, CCTAGTTGGTCAATGTCACACACGCTATAGGTAC yielded a PBM binding z-score of 1.1.

As to TCATTTAGGTAATACAGGTGAAAGTCGGCATCTA, the PBM binding z-score was 1.18.

With CCTTACGGGTTACTGACAGGTTATAGCATTTGGA, the PBM binding z-score was -0.567.

With ACTATTCGTTGACTTAGGGCAACCGATACGACGC, the PBM binding z-score amounted to 1.46.

ACCTCTAGGTAAGACTCAGTTCAGTGAAGAACGC returned a PBM binding z-score of 0.0183.

In the case of CGTCCAAGGTCAATGCTAGGTCAGTGAAAGCATT, the PBM binding z-score was determined as 0.958.

ACTATTAGTTGAGACGAGGGCAACCGCTAGGTTG showed a PBM binding z-score of -0.113.

On to TCTTGTAGATCAAAAGAGGTTAAGAAAGTGCGCT, for which the PBM binding z-score is -0.239.

Sequence CGAACGAGGGCATGAGTTGAGAGCAAATGCCGAT came in with a PBM binding z-score of -1.

With GCTATTAGTTGAAAGGGCAACCAAATGATTCTCG, the PBM binding z-score was -0.0517.

CAAACTAGGTCAAAGGTCAAAGGCGAGCCAACCA yielded a PBM binding z-score of 2.68.

GCTTGTAGATCAACGTTAAGAAAGACTAAGCTAA had a PBM binding z-score of -0.769.

In a further assay the test system is PPARa:RXRa (NR concentration 270 nM, RXRa partner concentration 90 nM). The description is as above. A digest of the protocol: as §1
Take ATATGTAGGTTAGCTGTGGTCATTCAGACTAGGC: the PBM binding z-score was 2.29.

For TCTCGGAGGACACGAAAGGTCAGCGCTCGACATC, the PBM binding z-score was 3.88.

In turn, TCCTGTAGATCAAAGGTTAAGAAAGCCGAAGCCT displayed a PBM binding z-score of 4.17.

As for TCTAGTTGGTCGAAGGTCACACACTCGAAATGCG, the PBM binding z-score worked out at 4.57.

TCATATAGGTAAAGGTGAAAGTCGAACGATATGA registered a PBM binding z-score of 3.41.

Turning to TAGCCTAGGTCATTCATGGGCCAGTATAGAAAGC, the PBM binding z-score was 3.38.

On to AGAATGAGCTTATACGTAGATCAGGGAAGAAAGT, for which the PBM binding z-score is -0.706.

Consider GCGACTGGGGCAAAGCAGGTTACCATAAGGTTGG, for which the PBM binding z-score stood at 1.15.

In the case of ACTAGTTTGTCAGCTGAGGTCACACACAATTCGG, the PBM binding z-score was 3.71.

ATACCAAGGTGTTCGTGAGGTCGTTGATACTAAC yielded a PBM binding z-score of 1.24.

In turn, CCAGACAGGTGAAAGGTAAGTCAGTCTGGTACGC showed a PBM binding z-score of 2.87.

Regarding AGAATGAGGTTATACGTATATCAGGGAAGAAAGT, the PBM binding z-score came out at 3.47.

In the case of GCTATTAGTTGAAAGGGCTACCGAATGATTCTCG, the PBM binding z-score was 0.0178.

For CCTACTGGGCCAAAGGTCATTGTTTCCAATGCTC, the PBM binding z-score is 6.74.

On to GCTAGCAGGCCATTTGGGTCTCTCAATGACGGGC, for which the PBM binding z-score was -0.217.

Regarding TCGAGTAGGTTAGTTGGGGCATTCAGCCAACATA, the PBM binding z-score came out at 0.49.

AATACAGGGCCACTAGGCCAGAGTAGGTACGAAT gave a PBM binding z-score of 0.171.

The sequence ATACGTAGGTTAGCTGGGGTCATTCAGACTAGGC showed a PBM binding z-score of 4.24.

As for GCTAGTTGGCCAGTAAAAGGTCACACACCGGTCG, the PBM binding z-score was found to be 4.29.

The sequence TGTCAAAGTTCAGAGGTAACGTAAGTATCCACAC showed a PBM binding z-score of 4.07.

On to ATCTCTAGGTCAGACTCAGTTCAGTGAAGAACGC, for which the PBM binding z-score amounted to 2.7.

Sequence TCACATAGGTAAAAGGTGAAAGTCGGTGTGGTAA yielded a PBM binding z-score of 4.37.

The sequence TCTTGTAGATGAATAGAGGTTAAGAAAGTGCGCT gave a PBM binding z-score of 1.93.

AGAATTAGGTTACCAAAGATCAGGGAAACGCTTG registered a PBM binding z-score of 2.9.

As to ATCTCTAAGTAAAGTTCAGTGAAAGATCGATAGA, the PBM binding z-score is 1.66.

Take AATAGAGGGTCACTAGGCCAGAGTAGGTACGAAT: the PBM binding z-score was 4.99.

In turn, AGAACGAGGGCACGCTGATTTGATAGCAGAGTAG displayed a PBM binding z-score of 2.31.

In the case of GGAACGAGGGCAAGTTGATGGCAGAGTTTGATGG, the PBM binding z-score stood at 1.55.

For CCTAGTTGGTCAATGTCACACACGCTATAGGTAC, the PBM binding z-score was 0.77.

TCATTTAGGTAATACAGGTGAAAGTCGGCATCTA displayed a PBM binding z-score of 2.02.

CCTTACGGGTTACTGACAGGTTATAGCATTTGGA: the PBM binding z-score is 1.78.

ACTATTCGTTGACTTAGGGCAACCGATACGACGC returned a PBM binding z-score of 0.125.

On to ACCTCTAGGTAAGACTCAGTTCAGTGAAGAACGC, for which the PBM binding z-score was -0.0817.

Sequence CGTCCAAGGTCAATGCTAGGTCAGTGAAAGCATT registered a PBM binding z-score of 5.11.

ACTATTAGTTGAGACGAGGGCAACCGCTAGGTTG gave a PBM binding z-score of 0.374.

TCTTGTAGATCAAAAGAGGTTAAGAAAGTGCGCT gave a PBM binding z-score of 1.89.

Sequence CGAACGAGGGCATGAGTTGAGAGCAAATGCCGAT gave a PBM binding z-score of 1.65.

Turning to GCTATTAGTTGAAAGGGCAACCAAATGATTCTCG, the PBM binding z-score is 2.45.

On to CAAACTAGGTCAAAGGTCAAAGGCGAGCCAACCA, for which the PBM binding z-score worked out at 7.65.

The sequence GCTTGTAGATCAACGTTAAGAAAGACTAAGCTAA returned a PBM binding z-score of -0.124.

Values taken from the supplement of paper PMC6555819.
